High-throughput results deposited in PubChem BioAssay by several laboratories.
M1 ag: human M1 muscarinic receptor agonism; P11229; activation, % at 3 µM; actives 0.33% (n = 360,000); CHO-K1 hM1, Fluo-8 calcium fluorescence, agonist mode; 0% DMSO, 100% acetylcholine EC100;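 active means activation above the run's mean compound activation plus 3 SD, cut at about 16% in these data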;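 further: peak over basal fluorescence ratio within a 140 s kinetic read after compound addition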
M1 antag: blocks human M1 muscarinic receptor. P11229. CHO-K1 hM1, Fluo-8 calcium fluorescence, ACh EC80 antagonist. inhibition, % at 3 µM. actives 1.3% (n = 360,000). AID 588852;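 active means percent inhibition above its own plate's cutoff, namely the mean of that plate's compound wells plus 3 SD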;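 further: peak over basal fluorescence ratio during 140 s after agonist addition; 0% = ACh EC80 plus DMSO and 100% = DMSO alone without agonist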
SKN-1 inh: C. elegans SKN-1 inhibition | actives 0.49% (n = 360,000) | C. elegans VP596 Pgst-4::GFP/RFP ratio, acrylamide-induced, 24 h | inhibition, % at 21.8 µM | AID 624304;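 active means interference check ratio from 0.5 to 1.5 plus GFP to RFP signal ratio inhibition reaching or exceeding a fixed threshold, cut at about 30% in these data, passing the limit was not always enough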
M1 PAM: potentiates human M1 receptor response to acetylcholine; P11229; CHO-K1 hM1, Fluo-8 calcium fluorescence, ACh EC20; 0% = ACh EC20, 100% = maximal ACh; activation, % at 3 µM; actives 0.088% (n = 360,000); in the data active means activation above about 19%, passing the limit was not always enough
ATG4B inhibitor: blocks human ATG4B protease cleavage of LC3 substrate; ATG4B cleavage of LC3-PLA2, NBD-HPC fluorescence, 1 h; AID 504462; actives 0.51% (n = 340,000); inhibition, % at 8.33 µM; in the data active means inhibition above about 40%
Target sequence (Q9Y4P1 whole entry, looked up): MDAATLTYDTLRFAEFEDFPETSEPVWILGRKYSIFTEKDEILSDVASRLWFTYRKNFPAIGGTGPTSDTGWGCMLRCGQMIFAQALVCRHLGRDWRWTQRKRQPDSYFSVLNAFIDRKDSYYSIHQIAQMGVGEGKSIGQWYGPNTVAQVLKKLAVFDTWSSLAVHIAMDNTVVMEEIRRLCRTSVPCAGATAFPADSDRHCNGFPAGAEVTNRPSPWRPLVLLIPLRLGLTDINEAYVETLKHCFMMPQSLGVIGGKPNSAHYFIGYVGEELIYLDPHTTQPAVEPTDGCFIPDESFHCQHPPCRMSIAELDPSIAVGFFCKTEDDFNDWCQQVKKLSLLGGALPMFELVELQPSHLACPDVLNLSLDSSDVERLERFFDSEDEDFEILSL
Myeloid diff MLP: myeloid differentiation induction; AID 624256; actives 1% (n = 360,000); ER-HoxA9 myeloid progenitors, lysozyme-GFP differentiation, flow cytometry; calls only at 10 µM;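 active means normalized GFP-positive differentiation at or above the plate's own cutoff, the solvent-only control mean plus 3 SD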;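 further: cells exposed to compound for four days before flow analysis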
Starred values were filed as active, the others as inactive; i = inactive; ? = inconclusive; . = no result shown; + = active, no number. Only some compounds are listed: those with a hit (about 3.5% of all), similar ones and a draw of the others.

SMILES	M1 ag	M1 antag	SKN-1 inh	M1 PAM	ATG4B inhibitor	Myeloid diff MLP
Cn1cccc1/C=C1\SC(=Nc2ccccc2)NC1=O	-1.4	-4.2	0.1	5.4	-7.1	?
Nc1ccc2c(O)cc(S(=O)(=O)O)cc2c1	3.8	-9.9	11.1	5.6	1.1	i
CC1CCc2nn(CC(=O)N3CCc4ccccc43)cc2C1 (stereo not given)	-13.6	101.8*	9.2	-34.5	-1.8	i
CCCCCOC(=O)c1ccc(NC(=O)c2ccco2)cc1	-2.5	-2.2	70.7*	1.1	13.9	i
CC1(C(=O)Nc2cccc(OC(F)(F)F)c2)Cc2c(-c3ccc4c(c3)OCO4)ccnc2O1 (stereo not given)	-1.1	-5.7	3.2	-0.3	.	i
Cc1ccc(C2C(C#N)=C(N)SC(N)=C2C#N)cc1	8.4	10.0	23.5	-1.5	5.4	i
COc1ccccc1-c1c(C(F)(F)F)oc2cc(OC(=O)c3cccc([N+](=O)[O-])c3C)ccc2c1=O	-0.3	-0.2	35.8*	-3.4	-5.7	i
O=C(/C=C/c1cccc([N+](=O)[O-])c1)Nc1ccccc1N1CCOCC1	-3.3	-1.1	-5.9	7.1	1.6	i
COc1cc(OC)c(OC)cc1/C=C/C(=O)c1ccc(NS(=O)(=O)c2ccc(C)cc2)cc1	-0.9	-1.3	10.0	4.5	-23.6	+
S=c1[nH]nc(Cc2ccccc2)n1Cc1ccco1	-12.6	92.3*	10.9	-33.0	2.8	i
CC(C)Oc1ccc(Cn2c(-c3ccco3)n[nH]c2=S)cc1	-3.9	29.3*	-4.2	-21.7	-3.2	i
CCN=C(NCC)SC1CC(=O)N(c2ccc(OCC)cc2)C1=O (stereo not given)	0.3	29.5*	10.2	-19.9	8.5	i
CC(=O)c1coc2ccc(OCC(=O)O)cc12	-1.2	-6.3	5.3	7.9	-1.5	+
O=C(NCCNC(=O)c1ccccc1O)c1ccccc1O	0.8	-7.5	16.7	2.9	5.8	i
CCN1C2=C(C(=O)CCC2)C(c2ccc(O)c(Br)c2)C2=C1CCCC2=O	-3.6	-1.5	8.0	11.2	4.3	i
Cc1ccc(Nc2cc(Cl)nc(N)n2)c([N+](=O)[O-])c1	-4.9	-9.0	12.8	1.0	3.6	i
O=C(NC1CCCCC1)c1ccc([N+](=O)[O-])o1	-1.5	-4.4	-8.0	4.5	-4.8	+
Cc1nc(Nc2cccc(F)c2)c2oc3ccccc3c2n1	-11.6	-4.0	20.5	-0.6	15.8	+
Cc1ccccc1CSCC1Nc2ccc(C(=O)NCCc3ccccc3)cc2NC1=O (stereo not given)	-0.7	-9.8	16.1	5.2	.	+
CCc1ccc(-n2c(SCC(=O)Nc3cc(C)[nH]n3)nc3[nH]ncc3c2=O)cc1	-2.4	2.6	39.4*	1.8	-4.4	i
COc1cc2c(cc1OC)C1Cc3ccc(OC)c(OC)c3CN1CC2 (stereo not given)	-4.6	-5.5	2.3	4.0	-9.7	i
CC(C)[C@H](NC(=O)c1cccc(S(=O)(=O)N2CCOCC2)c1)C(=O)OCC(=O)Nc1cccc(Br)c1	19.3*	18.0	-5.2	-8.3	-18.1	i
Cc1cc(C)c(C)c(S(=O)(=O)N2CCN(c3ncnc4ccccc34)CC2)c1C	0.9	0.8	-12.6	6.8	-5.1	i
O=C(O)c1ccc(N=Cc2nc(-c3ccco3)oc2O)cc1	-3.8	0.6	3.2	2.2	3.2	i
CCC(C)Nc1nc2c(C)cccn2c(=O)c1C=Nc1ccc(OC)cc1 (stereo not given)	-6.0	-4.0	3.2	0.9	-8.8	i
CCC(C)c1ccc(OCc2ccc(C(=O)O)o2)cc1 (stereo not given)	-3.3	-8.3	11.4	4.6	-2.9	i
COc1ccc(OC)c(S(=O)(=O)N2CCC(C(=O)Nc3ccc(C)c(C)c3)CC2)c1	4.5	36.4*	6.0	-11.6	-23.8	i
O=C(COC(=O)Cc1ccc(F)cc1)NC1CCCCC1	-3.5	-3.4	0.4	9.1	-6.4	i
CN(C)CCNC(=O)Nc1ccc(F)cc1F	-1.3	-7.4	-6.3	11.4	2.0	i
COc1ccccc1NC(=O)C1CCCN(S(=O)(=O)c2ccc3c(c2)CC(C)N3C(C)=O)C1 (stereo not given)	0.0	8.3	-6.3	-0.1	-2.8	i
